Consider eight molecules from PubChem BioAssay (NCI).

Among the test systems are NCI-H23 lung; NCI-H226 lung; NCI-H322M lung; HOP-62 NSCLC; NCI-H460 lung; HOP-92 NSCLC; NCI-H522 lung; A549/ATCC NSCLC; 786-0 renal; COLO 205 colon; DU-145 prostate; K-562 leukemia; MALME-3M melanoma; MDA-MB-231 breast; RXF 393 renal; SF-268 CNS; SF-295 CNS; SF-539 CNS; UACC-257 melanoma; M14 melanoma.
What all share (assay): NCI-60 one-dose screen, 48 h (100 = growth as untreated, 0 = no growth, -100 = all killed)
What all share (conditions): 10 µM

The panel holds about 83,000 compounds, 20% with a hit somewhere; the sample as a whole holds those more often.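 Plates (96-well) were seeded with cells, treated with compound at one concentration, and incubated for 48 hours before percent growth was determined.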 A number with no mark means an inactive call. Calls of active or inactive are those of the source. Rule for the calls: active = growth percent below 10; inactive = the rest.

As to `COc1ccc(C(C)=O)cc1N1C(=O)C2C(C1=O)C1(c3ccccc3)C(=O)C2(c2ccccc2)C(c2ccc(C)cc2)=C1c1ccc(C)cc1` (stereo not given), the growth was 42.8% in the assay on NCI-H23 lung; 32.9% in the assay on NCI-H226 lung; 27.6% in the assay with NCI-H322M lung; 33.4% in the assay on HOP-62 NSCLC; 4.54% (active) with NCI-H460 lung; 49.6% in the assay with HOP-92 NSCLC. The growth with NCI-H522 lung was 21.2%; in the assay on A549/ATCC NSCLC, 6.68% (active); in the assay with 786-0 renal, 22.1%; with COLO 205 colon, 23.4%; in the assay on DU-145 prostate it was 19.1%; with K-562 leukemia, 11.7%. For the same molecule, the growth is 17% with MALME-3M melanoma; 12.3% with MDA-MB-231 breast; -4.28% (active) in the assay on RXF 393 renal; 13.8% with SF-268 CNS; 1.18% (active) in the assay with SF-295 CNS; 11.4% in the assay with SF-539 CNS. In addition, the growth was 16.2% with UACC-257 melanoma and -28.1% (active) in the assay with M14 melanoma.
On to `O=C(N/N=C\c1cc(Cl)ccc1O)c1ccncc1`, for which the growth with NCI-H23 lung was 46%; in the assay on NCI-H226 lung, 31.6%; in the assay with NCI-H322M lung, 59.5%; in the assay on HOP-62 NSCLC it was 55.7%; in the assay with NCI-H460 lung, 25.3%; in the assay on HOP-92 NSCLC, 47.5%. Moreover, the growth was 11.7% in the assay with NCI-H522 lung; 79.8% in the assay on A549/ATCC NSCLC; 19.1% in the assay with 786-0 renal; 23.7% with COLO 205 colon; 48.3% with DU-145 prostate; 39.1% in the assay on K-562 leukemia. The growth was 80% with MALME-3M melanoma; 56% with MDA-MB-231 breast; 57.4% with RXF 393 renal; 37.5% in the assay with SF-268 CNS; 77.2% in the assay on SF-295 CNS; 63.6% with SF-539 CNS. In addition, the growth in the assay on UACC-257 melanoma was 53.7%; in the assay on M14 melanoma, 47.6%.
As for `COc1cc(C(c2c[nH]c3ccccc23)N2CCCC2)ccc1OCc1ccccc1` (stereo not given), the growth was 82% in the assay with NCI-H23 lung; 80.1% with NCI-H226 lung; 72.7% in the assay with NCI-H322M lung; 90.3% in the assay with HOP-62 NSCLC; 98.9% in the assay with NCI-H460 lung; 12.7% with HOP-92 NSCLC. Moreover, the growth with NCI-H522 lung was 71.1%; in the assay with A549/ATCC NSCLC, 94.5%; in the assay on 786-0 renal, 87.4%; in the assay on COLO 205 colon, 104%; in the assay with DU-145 prostate it was 95.9%; in the assay with K-562 leukemia, 71.2%. The growth is 81.8% in the assay on MALME-3M melanoma; 58.4% in the assay with MDA-MB-231 breast; 52.9% in the assay on RXF 393 renal; 74.6% in the assay on SF-268 CNS; 93.8% in the assay with SF-295 CNS; 4.28% (active) with SF-539 CNS. For the same molecule, the growth in the assay on UACC-257 melanoma was 85.3%; in the assay with M14 melanoma, 88.2%.
For the molecule `CC(CNC(Cc1ccccc1)c1ccccc1)NC(Cc1ccccc1)c1ccccc1` (stereo not given), the growth was 30.3% with NCI-H23 lung; 34.8% with NCI-H226 lung; 77.7% in the assay with NCI-H322M lung; 39.9% in the assay on HOP-62 NSCLC; 8.03% (active) in the assay with NCI-H460 lung; -0.172% (active) in the assay with HOP-92 NSCLC. For the same molecule, the growth in the assay with NCI-H522 lung is 9.37% (active); in the assay on A549/ATCC NSCLC, 46.8%; with 786-0 renal, 50.2%; in the assay with COLO 205 colon it was 9.3% (active); in the assay on DU-145 prostate, 21.4%; in the assay with K-562 leukemia, 8.06% (active). Moreover, the growth in the assay on MALME-3M melanoma was 45%; in the assay on MDA-MB-231 breast, 17.4%; in the assay on RXF 393 renal, 43.7%; in the assay on SF-268 CNS, 53.5%; in the assay on SF-295 CNS, 61.2%; in the assay with SF-539 CNS, 52.7%. Moreover, the growth in the assay with UACC-257 melanoma is 76.9%; with M14 melanoma, 30.4%.
With `COc1cc(-c2nc3cc(Cl)c(Cl)cc3[nH]2)ccc1OCC(=O)NN`, the growth was 92.8% in the assay with NCI-H23 lung; 90.5% in the assay with NCI-H226 lung; 79.1% in the assay on NCI-H322M lung; 72% with HOP-62 NSCLC; 84.8% in the assay on NCI-H460 lung; 94% with HOP-92 NSCLC. In addition, the growth with NCI-H522 lung was 67.5%; in the assay on A549/ATCC NSCLC it was 71%; in the assay with 786-0 renal, 96.1%; in the assay with COLO 205 colon, 108%; in the assay with DU-145 prostate, 75.5%; in the assay on K-562 leukemia, 31.9%. Besides, the growth in the assay with MALME-3M melanoma was 95.3%; with MDA-MB-231 breast it was 57.8%; with RXF 393 renal it was 131%; in the assay on SF-268 CNS, 77.6%; in the assay on SF-295 CNS it was 71.5%; in the assay on SF-539 CNS, 80.5%. Moreover, the growth is 96.9% with UACC-257 melanoma and 95.1% in the assay on M14 melanoma.
On to `Nc1nsc(C(=O)c2ccc(O)cc2)n1`, for which the growth in the assay with NCI-H23 lung was 98.6%; with NCI-H226 lung, 104%; with NCI-H322M lung it was 105%; in the assay with HOP-62 NSCLC it was 76.4%; in the assay with NCI-H460 lung, 110%; in the assay on HOP-92 NSCLC, 88%. Moreover, the growth with NCI-H522 lung was 91.8%; in the assay with A549/ATCC NSCLC it was 83.7%; in the assay on 786-0 renal it was 117%; in the assay on COLO 205 colon, 106%; in the assay on DU-145 prostate, 105%; with K-562 leukemia it was 107%. Moreover, the growth with MALME-3M melanoma is 109%; with MDA-MB-231 breast, 90.4%; in the assay with RXF 393 renal, 120%; in the assay with SF-268 CNS, 101%; in the assay on SF-295 CNS, 99.4%; in the assay with SF-539 CNS, 92.9%. The growth in the assay with UACC-257 melanoma was 87%; in the assay with M14 melanoma it was 105%.
Take `CCCCCCCCCCCCCC[n+]1ccccc1`: the growth in the assay with NCI-H23 lung is -11.7% (active); in the assay on NCI-H226 lung, -19% (active); in the assay with NCI-H322M lung, 16.9%; in the assay with HOP-62 NSCLC, -62% (active); with NCI-H460 lung, -44.8% (active); in the assay with HOP-92 NSCLC, -50.8% (active). In addition, the growth was -66.9% (active) with NCI-H522 lung; -55.8% (active) with A549/ATCC NSCLC; -53.5% (active) in the assay on 786-0 renal; -93% (active) with COLO 205 colon; -48.6% (active) with DU-145 prostate; 0.808% (active) with K-562 leukemia. Also, the growth with MALME-3M melanoma is -50.8% (active); with MDA-MB-231 breast, -62.6% (active); with RXF 393 renal, -69.6% (active); in the assay with SF-268 CNS it was -37.3% (active); in the assay on SF-295 CNS, -89.8% (active); with SF-539 CNS, -30.7% (active). Moreover, the values for the growth with UACC-257 melanoma and in the assay with M14 melanoma were -70.8% (active) and -33.5% (active), respectively.
`Nc1nc2c(ncn2C2OC3COP(=O)(O)OC4C(COP(=O)(O)OC2C3O)OC(n2cnc3c(N)ncnc32)C4O)c(=O)[nH]1` (stereo not given): the growth in the assay with NCI-H23 lung was 106%; with NCI-H226 lung, 75.6%; in the assay on NCI-H322M lung, 105%; in the assay on HOP-62 NSCLC, 94%; in the assay with NCI-H460 lung it was 108%; with HOP-92 NSCLC, 109%. For the same molecule, the growth in the assay on NCI-H522 lung was 103%; in the assay on A549/ATCC NSCLC, 109%; in the assay with 786-0 renal it was 103%; in the assay on COLO 205 colon it was 98.1%; in the assay with DU-145 prostate, 107%; in the assay with K-562 leukemia, 92.5%. The growth in the assay on MALME-3M melanoma was 106%; with MDA-MB-231 breast, 114%; with RXF 393 renal, 114%; in the assay with SF-268 CNS, 102%; with SF-295 CNS, 96.9%; with SF-539 CNS it was 0.807% (active). Also, the growth in the assay with UACC-257 melanoma is 112%; in the assay with M14 melanoma it was 106%.
